Measurements reported in PubChem BioAssay (Tox21).
Inconclusive results are not listed. The source made the active and inactive calls. Unless noted, the call rests on the fitted dose curve; in most records, active means well fitted curve in the direction sought with a large enough effect in the repeat runs; inconclusive means weak or mixed curves; inactive means no such curve, though single readings can be large; an effect the other way counts as inactive or inconclusive.

Experiments:
[1] = target: Aryl hydrocarbon receptor (Homo sapiens) (UniProt P35869); test: qHTS assay to identify small molecule that activate the aryl hydrocarbon receptor (AhR) signaling pathway (AID 743085);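 further: HG2L7.5c1 human HepG2 liver cells with stably integrated DRE-driven firefly reporter; series mostly up to about 70 µM; nearly all actives have a fitted effect of over 15% in size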
Procedure, shortened: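 24 h compound exposure, 37C, HepG2-derived HG2L7.5c1 cells with DRE-responsive luciferase. Readouts: fluorescence viability, then luminescence at room temperature after 30 min.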

[2] = qHTS assay to identify small molecule that activate the aryl hydrocarbon receptor (AhR) signaling pathway - cell viability counter screen (AID 743086);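 further: HepG2 liver cells carrying the AhR DRE luciferase reporter; series mostly up to about 70 µM; nearly all actives have a fitted effect of over 45% in size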
Procedure, shortened: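 HepG2-AhR-luc (HG2L7.5c1) cells, 4000/well, were preincubated 5 h at 37C, exposed to compound in qHTS format for 24 hr at 37C, then given CellTiter-Fluor for 30 min; viability was read as fluorescence in the reporter wells.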

[3] = target: Peroxisome proliferator-activated receptor gamma (Homo sapiens) (UniProt P37231); test: qHTS assay to identify small molecule agonists of the peroxisome proliferator-activated receptor gamma (PPARg) signaling pathway (AID 743094; active means well fitted activation curve with a large enough effect in the signal ratio in the repeat runs, not every such curve was filed as active; the % refers to the signal ratio)
Procedure, shortened: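 GeneBLAzer PPARg UAS-bla HEK293H cells were plated, rested 5 h, then exposed to compounds for 17 h at 37C. Beta-lactamase activity was read by LiveBLAzer B/G FRET substrate fluorescence after 1 h at room temperature.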

[4] = target: Peroxisome proliferator-activated receptor gamma (Homo sapiens) (UniProt P37231); test: qHTS assay to identify small molecule antagonists of the peroxisome proliferator-activated receptor gamma (PPARg) signaling pathway (AID 743191; calls by dose curve; further: series mostly up to about 63 µM; nearly all actives have a fitted effect of over 30% in size)
Procedure, shortened: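 GeneBLAzer PPARg UAS-bla HEK293H cells carrying a UAS-driven beta-lactamase reporter were plated at 3000 cells/well, preincubated 5 h at 37C, then given compound for 17 h at 37C; LiveBLAzer B/G FRET substrate was read after 1 h at room temperature.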

[5] = qHTS assay to identify small molecule antagonists of the peroxisome proliferator-activated receptor gamma (PPARg) signaling pathway - cell viability counter screen (AID 743194); further: nearly all actives have a fitted effect of over 55% in size
Procedure, shortened: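 PPARg-UAS-bla HEK293H cells were plated, rested 5 h at 37 C, then treated with compounds plus rosiglitazone (50 nM final) for 17 h at 37 C; viability was then read by CellTiter-Glo luminescence after 30 min at room temperature.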

[6] = qHTS assay for small molecule agonists of the antioxidant response element (ARE) signaling pathway (AID 743202; active means well fitted activation curve with a large enough effect in the signal ratio in the repeat runs, not every such curve was filed as active; the % refers to the signal ratio)
Procedure, shortened: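 Compounds delivered in DMSO to ARE-bla HepG2 cells (2,000 cells/well, pre-incubated 5 h) and left 16 h at 37 C. LiveBLAzer B/G FRET substrate then added for 2 h at RT before fluorescence reading.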

[7] = qHTS assay for small molecule agonists of the antioxidant response element (ARE) signaling pathway - cell viability counter screen (AID 743203; calls by dose curve; further: nearly all actives have a fitted effect of over 55% in size)
Procedure, shortened: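 ARE-bla HepG2 cells were plated, rested 5 h at 37C/5% CO2, then exposed to compounds in DMSO for 16 h. Viability was read as CellTiter-Glo luminescence after 30 min at room temperature, in the same wells as the ARE screen.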

[8] = qHTS assay for small molecule activators of the heat shock response signaling pathway - cell viability counter screen (AID 743209); further: nearly all actives have a fitted effect of over 50% in size
Procedure, shortened: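 HSE-bla HeLa cells plated overnight, then exposed to Tox21 compounds (23 nL in DMSO) for 5 h at 37 C. After the bla reporter read, CellTiter-Glo was added in the same wells and luminescence read after 30 min at room temperature.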

[9] = qHTS assay for small molecule activators of the heat shock response signaling pathway (AID 743210; active means well fitted activation curve with a large enough effect in the signal ratio in the repeat runs, with a control signal flat, not every such curve was filed as active; the % refers to the signal ratio;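 further: HeLa cells with beta-lactamase reporter driven by heat shock elements; series mostly up to about 63 µM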)
Procedure, shortened: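 Reporter gene assay: HeLa cells stably bearing an HSE-bla construct, compound treatment 5 h at 37 C, LiveBLAzer substrate 2.5 h at RT, fluorescence intensity.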

[10] = qHTS assay to identify small molecule agonists of the peroxisome proliferator-activated receptor delta (PPARd) signaling pathway - cell viability counter screen (AID 743211); further: nearly all actives have a fitted effect of over 55% in size
Procedure, shortened: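 Luminescent ATP viability assay (CellTiter-Glo, 30 min RT) in UAS-bla HEK293H cells carrying the PPAR delta reporter construct, 3000 cells/well, after a 17 h compound treatment at 37 C.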

[11] = target: Peroxisome proliferator-activated receptor delta (Homo sapiens) (UniProt Q03181); test: qHTS assay to identify small molecule agonists of the peroxisome proliferator-activated receptor delta (PPARd) signaling pathway (AID 743212; calls by dose curve)
Procedure, shortened: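 A PPARd-bla HEK293H line with beta-lactamase under an Upstream Activator Sequence is treated with compounds at 37 C. Substrate loading for 2 h at room temperature precedes the fluorescence measurement.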

[12] = qHTS assay to identify small molecule antagonists of the peroxisome proliferator-activated receptor delta (PPARd) signaling pathway - cell viability counter screen (AID 743213); further: nearly all actives have a fitted effect of over 50% in size
Procedure, shortened: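 PPARd-bla HEK293H cells were treated with compounds plus agonist L165041 (300 nM final) for 17 h at 37 C. Viability was then read in the same wells by CellTiter-Glo luminescence after 30 min at room temperature.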

[13] = target: Peroxisome proliferator-activated receptor delta (Homo sapiens) (UniProt Q03181); test: qHTS assay to identify small molecule antagonists of the peroxisome proliferator-activated receptor delta (PPARd) signaling pathway (AID 743215; active means well fitted inhibition curve with a large enough effect in the signal ratio in the repeat runs, not every such curve was filed as active; the % refers to the signal ratio;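 further: cells stimulated with agonist L165041 at 300 nM final during compound exposure; series mostly up to about 62 µM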)
Procedure, shortened: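 PPARd-bla HEK293H cells (UAS-bla reporter) preincubated 5 h, then given compound plus 300 nM final L165041 agonist for 17 h at 37 C. Beta-lactamase activity read by LiveBLAzer B/G FRET substrate fluorescence after 2 h at room temperature.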

[14] = target: Bile acid receptor (Homo sapiens) (UniProt Q96RI1); test: qHTS assay to identify small molecule antagonists of the farnesoid-X-receptor (FXR) signaling pathway (AID 743217; active means well fitted inhibition curve with a large enough effect in the signal ratio in the repeat runs, not every such curve was filed as active; the % refers to the signal ratio)
Procedure, shortened: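 FXR-UAS-bla HEK 293T cells (beta-lactamase reporter) given compound plus chenodeoxycholic acid (50 uM final), 16 h at 37C. LiveBLAzer B/G FRET substrate added for 2 h at room temperature; fluorescence read.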

[15] = qHTS assay to identify small molecule agonists of the farnesoid-X-receptor (FXR) signaling pathway - cell viability counter screen (AID 743218); further: nearly all actives have a fitted effect of over 45% in size
Procedure, shortened: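 FXR-UAS-bla HEK 293T cells exposed to compounds for 16 h at 37C. Cytotoxicity read in the same wells by CellTiter-Glo luminescence after 30 min at room temperature, following the beta-lactamase FRET read.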

[16] = target: Bile acid receptor (Homo sapiens) (UniProt Q96RI1); test: qHTS assay to identify small molecule agonists of the farnesoid-X-receptor (FXR) signaling pathway (AID 743220; active means well fitted activation curve with a large enough effect in the signal ratio in the repeat runs, not every such curve was filed as active; the % refers to the signal ratio)
Procedure, shortened: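 Beta-lactamase reporter under UAS control in GeneBLAzer FXR HEK 293T cells (5000/well) measured with LiveBLAzer FRET substrate after 2 h at room temperature. Compound exposure lasted 16 h at 37C.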

[17] = qHTS assay to identify small molecule antagonists of the farnesoid-X-receptor (FXR) signaling pathway - cell viability counter screen (AID 743221; active means well fitted cell-killing curve with a large enough effect in the repeat runs, not every such curve was filed as active; further: nearly all actives have a fitted effect of over 50% in size)
Procedure, shortened: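 In GeneBLAzer FXR-UAS-bla HEK 293T cells stimulated with 50 uM chenodeoxycholic acid (final), compounds acted for 16 h at 37 C. Viability was assessed afterwards by CellTiter-Glo luminescence.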

[18] = target: Vitamin D3 receptor (Homo sapiens) (UniProt P11473); test: qHTS assay to identify small molecule agonists of the vitamin D receptor (VDR) signaling pathway (AID 743222; calls by dose curve)
Procedure, shortened: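 VDR-bla cells plated 4 h at 37 C, then exposed to compounds for 16 h at 37 C. Beta-lactamase reporter activity measured by fluorescence after 2 h room-temperature loading with LiveBLAzer B/G FRET substrate.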

[19] = target: Vitamin D3 receptor (Homo sapiens) (UniProt P11473); test: qHTS assay to identify small molecule antagonists of the vitamin D receptor (VDR) signaling pathway (AID 743223; active means well fitted inhibition curve with a large enough effect in the signal ratio in the repeat runs, not every such curve was filed as active; the % refers to the signal ratio)
Procedure, shortened: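 Agonist 1alpha,25-dihydroxyvitamin D3 (3 nM in well) was added with each compound to VDR-bla cells preincubated 4 h. Cells stood 16 h at 37C, then FRET substrate 2 h at room temperature; fluorescence intensity recorded.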

[20] = qHTS assay to identify small molecule agonists of the vitamin D receptor (VDR) signaling pathway - cell viability counter screen (AID 743224); further: series mostly up to about 63 µM; nearly all actives have a fitted effect of over 50% in size
Procedure, shortened: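 VDR-bla cells, 4 h after plating, exposed to compounds for 16 h at 37C; viability then read in the same wells as CellTiter-Glo luminescence after 30 min at room temperature, following the bla FRET read.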

Measured: Potency

Aryl hydrocarbon receptor (Homo sapiens), sequence (P35869 whole entry, looked up): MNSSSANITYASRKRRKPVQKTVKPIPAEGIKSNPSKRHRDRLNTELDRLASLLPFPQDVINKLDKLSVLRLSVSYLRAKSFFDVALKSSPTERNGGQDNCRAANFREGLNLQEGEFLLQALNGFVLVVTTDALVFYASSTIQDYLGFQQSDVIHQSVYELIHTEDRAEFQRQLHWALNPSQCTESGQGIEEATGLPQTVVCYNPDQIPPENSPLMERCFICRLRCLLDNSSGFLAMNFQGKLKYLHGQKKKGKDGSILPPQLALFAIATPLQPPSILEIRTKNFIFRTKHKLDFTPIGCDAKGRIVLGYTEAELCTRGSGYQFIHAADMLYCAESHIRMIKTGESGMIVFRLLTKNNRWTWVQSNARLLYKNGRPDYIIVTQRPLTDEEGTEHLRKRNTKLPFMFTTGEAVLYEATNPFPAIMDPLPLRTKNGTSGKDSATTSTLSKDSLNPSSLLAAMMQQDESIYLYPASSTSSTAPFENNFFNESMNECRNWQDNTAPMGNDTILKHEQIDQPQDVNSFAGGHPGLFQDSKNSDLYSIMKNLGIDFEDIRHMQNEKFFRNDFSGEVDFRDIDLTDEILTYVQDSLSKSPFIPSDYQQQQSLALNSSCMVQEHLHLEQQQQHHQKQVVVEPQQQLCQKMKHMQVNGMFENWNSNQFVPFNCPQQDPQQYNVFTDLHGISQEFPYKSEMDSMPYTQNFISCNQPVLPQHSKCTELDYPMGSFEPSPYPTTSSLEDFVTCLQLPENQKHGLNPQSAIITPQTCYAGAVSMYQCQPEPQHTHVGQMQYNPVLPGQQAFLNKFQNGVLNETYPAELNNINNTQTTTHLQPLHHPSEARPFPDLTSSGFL
Peroxisome proliferator-activated receptor gamma (Homo sapiens), sequence (P37231 whole entry, looked up): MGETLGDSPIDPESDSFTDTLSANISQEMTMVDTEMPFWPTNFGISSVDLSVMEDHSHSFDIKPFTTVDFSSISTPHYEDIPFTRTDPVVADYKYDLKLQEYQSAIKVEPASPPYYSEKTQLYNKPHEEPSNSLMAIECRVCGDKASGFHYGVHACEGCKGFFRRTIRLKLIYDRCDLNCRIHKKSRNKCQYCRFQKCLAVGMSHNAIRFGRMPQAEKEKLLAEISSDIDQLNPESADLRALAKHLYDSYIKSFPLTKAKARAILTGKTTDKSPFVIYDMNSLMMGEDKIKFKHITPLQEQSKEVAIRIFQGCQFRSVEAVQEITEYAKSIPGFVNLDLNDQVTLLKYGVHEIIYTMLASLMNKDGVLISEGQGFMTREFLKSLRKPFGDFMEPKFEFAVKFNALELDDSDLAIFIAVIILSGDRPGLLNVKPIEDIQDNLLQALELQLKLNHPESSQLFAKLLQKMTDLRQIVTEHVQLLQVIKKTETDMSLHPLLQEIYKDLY
Bile acid receptor (Homo sapiens), sequence (Q96RI1 whole entry, looked up): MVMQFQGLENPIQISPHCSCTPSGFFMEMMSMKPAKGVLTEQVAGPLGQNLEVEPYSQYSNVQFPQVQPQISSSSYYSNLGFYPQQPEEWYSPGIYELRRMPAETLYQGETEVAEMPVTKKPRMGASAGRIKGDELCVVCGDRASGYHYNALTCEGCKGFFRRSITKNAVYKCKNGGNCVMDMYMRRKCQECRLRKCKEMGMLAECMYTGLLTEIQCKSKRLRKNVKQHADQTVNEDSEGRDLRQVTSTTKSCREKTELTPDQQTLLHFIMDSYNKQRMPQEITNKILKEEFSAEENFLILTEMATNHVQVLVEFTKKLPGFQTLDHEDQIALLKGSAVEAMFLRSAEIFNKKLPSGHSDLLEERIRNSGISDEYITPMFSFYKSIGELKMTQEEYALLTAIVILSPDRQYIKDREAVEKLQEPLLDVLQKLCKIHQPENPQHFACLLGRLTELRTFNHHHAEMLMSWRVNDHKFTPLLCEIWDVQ
Vitamin D3 receptor (Homo sapiens), sequence (P11473 whole entry, looked up): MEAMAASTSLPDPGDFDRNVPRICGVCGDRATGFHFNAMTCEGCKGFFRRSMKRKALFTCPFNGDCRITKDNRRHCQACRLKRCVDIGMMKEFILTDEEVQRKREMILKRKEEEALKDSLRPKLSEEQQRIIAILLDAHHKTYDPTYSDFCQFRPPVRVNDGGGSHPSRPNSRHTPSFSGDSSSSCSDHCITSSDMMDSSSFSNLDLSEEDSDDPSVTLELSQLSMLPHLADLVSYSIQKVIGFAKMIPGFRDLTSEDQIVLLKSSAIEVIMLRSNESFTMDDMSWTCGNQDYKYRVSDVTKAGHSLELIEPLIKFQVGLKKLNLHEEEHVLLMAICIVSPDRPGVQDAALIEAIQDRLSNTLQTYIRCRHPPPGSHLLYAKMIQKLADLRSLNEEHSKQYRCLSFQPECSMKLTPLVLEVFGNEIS
Peroxisome proliferator-activated receptor delta (Homo sapiens), sequence (Q03181 whole entry, looked up): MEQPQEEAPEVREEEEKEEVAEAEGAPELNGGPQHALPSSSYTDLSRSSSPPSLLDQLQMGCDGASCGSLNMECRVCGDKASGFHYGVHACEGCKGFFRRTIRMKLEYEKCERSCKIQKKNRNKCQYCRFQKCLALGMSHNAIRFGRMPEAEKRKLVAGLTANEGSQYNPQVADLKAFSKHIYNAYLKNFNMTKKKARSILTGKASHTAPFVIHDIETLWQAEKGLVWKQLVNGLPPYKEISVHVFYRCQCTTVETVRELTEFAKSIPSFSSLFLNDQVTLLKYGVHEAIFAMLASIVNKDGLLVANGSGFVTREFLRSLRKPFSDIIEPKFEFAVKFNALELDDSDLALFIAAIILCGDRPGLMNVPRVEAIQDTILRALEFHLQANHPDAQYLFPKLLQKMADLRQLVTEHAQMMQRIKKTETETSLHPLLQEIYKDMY

NC(=O)c1cccnc1
inactive: all assays above

CC12CCC(CC1)C(C)(C)O2
inactive: all assays above

NS(=O)(=O)c1cc2c(cc1Cl)NCNS2(=O)=O
not listed: [11] | [13]
inactive: all other assays above

CN(N=O)C(=O)N[C@@H]1[C@@H](O)[C@H](O)[C@@H](CO)O[C@@H]1O
inactive: all assays above

Cc1cccc(C)c1
not listed: [14] | [16]
inactive: all other assays above

CCOc1ccc(NC(C)=O)cc1
not listed: [11] | [13]
inactive: all other assays above

CCCCNC(=O)NS(=O)(=O)c1ccc(C)cc1
inactive: all assays above

CS(=O)(=O)OCCCCOS(C)(=O)=O
not listed: [14] | [16]
inactive: all other assays above

NS(=O)(=O)O
not listed: [14] | [16]
inactive: all other assays above

O=c1[nH]cc(F)c(=O)[nH]1
inactive: all assays above

Cc1cc(C)nc(NS(=O)(=O)c2ccc(N)cc2)n1
not listed: [18] | [19]
inactive: all other assays above

O=C1NC(=O)C(c2ccccc2)(c2ccccc2)N1
not listed: [14] | [16] | [18] | [19]
inactive: all other assays above

O=C(O)CC(O)C(=O)O (stereo not given)
not listed: [11] | [13] | [14] | [16]
inactive: all other assays above
